# Laboratory results as given in PubChem BioAssay (NCI).
# Compounds without any hit were thinned out: in the full panel of roughly 83,000, 20% have a hit.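 96-well plates, one dose, 48 hours. Percent growth reported; active if below 10.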 The source made the active and inactive calls.
# Test system: ACHN renal
# Assay: NCI-60 one-dose screen, 48 h (100 = growth as untreated, 0 = no growth, -100 = all killed)
# Details: 10 µM unless noted
row,Structure (SMILES),growth
1,CCOC(=O)c1cnn(-c2nc(-c3ccc(F)cc3)c(C#N)c(N3CCOCC3)n2)c1N,95.7% (inactive)
2,Cc1c(O)c(=O)ccn1-c1nc2ccccc2s1,60.6% (inactive)
3,Nc1ccc(C2=NN(C(=O)c3cc(-c4ccc(Cl)cc4)nc4ccccc34)C(c3ccc(Cl)cc3)C2)cc1 (configuration not stated),54.4% (inactive)
4,COc1ccc2nc(-c3ccc(OC)c(OC)c3)cc(-c3nnc(SCC(=O)Nc4ccc(C(C)=O)cc4)o3)c2c1,101% (inactive)
5,CNCc1cccc2c1OCCOCCOCCN(CCN1CCOCC1)S(=O)(=O)c1ccc(cc1)-c1cnc(N)c(n1)C(=O)N2,36.7% (inactive)
6,COc1cc(C2=NN(C(C)=O)C(c3cccc(Nc4ccnc5cc(C(F)(F)F)ccc45)c3)C2)cc(OC)c1OC (configuration not stated),58.5% (inactive)
7,CC(C)CSc1nc(Nc2ccccc2)c(C#N)c(-c2ccc(F)cc2)n1,-43.2% (active)
8,CNc1cccc2c1C(=O)c1cccc(N)c1C2=O,72.2% (inactive)
9,NC(=O)c1ccc(C2C3=C(CCCC3=O)OC3=C2C(=O)c2ccccc2C3=O)cc1 (configuration not stated),27.9% (inactive)
10,C=CCn1c(SCC(=O)Nc2ccc(C(=O)/C=C/c3ccc(Cl)cc3)cc2)nnc1-c1cc(OC)c(OC)c(OC)c1,106% (inactive)
11,C=C1C(=O)O[C@H]2[C@H]1CC/C(C=Nc1c(N)cc(F)cc1Br)=C\CC[C@@]1(C)O[C@@H]21,63.4% (inactive)
12,COc1cc(-c2csc(NC(=O)Nc3ccc(Cl)cc3)n2)cc(OC)c1OC,18.3% (inactive)
13,COc1ccc(C(=O)c2cc(OC)c(C)c(OC)c2)cc1OC(=O)CCl,41.5% (inactive)
14,Nc1c(C(=O)Nc2cccc3ccccc23)sc2nc3c(cc12)COCC3,62.5% (inactive)
15,CN(C)C(CNc1oc(-c2cccc3ccccc23)nc1C#N)c1ccco1 (configuration not stated),90.6% (inactive)
16,Cc1cnc(-c2ccc(-c3ccc(NC(=O)Nc4c(F)cc(F)cc4F)cc3F)c3c2C(=O)NC3)[nH]1,50.4% (inactive)
17,COc1ccc(-c2cc(C(=O)N3N=C(c4ccc(N)cc4)CC3c3ccc(OC)cc3)c3cc(OC)ccc3n2)cc1 (configuration not stated),54.5% (inactive)
18,COc1cc([C@H](C)c2ccc3ccccc3c2)cc(OC)c1OC,35.1% (inactive)
19,O=c1nc(-c2ccccc2)c2cc(-c3ccc(N4CCCC4)nc3)ccc2[nH]1,82.6% (inactive)

row,Structure (SMILES),growth
1,Cc1cccc2nc3c(n12)C(=O)C(=O)c1ccccc1-3,69.4% (inactive)
2,CC(=O)Nc1c(C(=O)Nc2ccccc2)sc2nc3c(cc12)C(OC(C)=O)CCC3 (configuration not stated),59.5% (inactive)
3,CCN1CCN(c2ccc(NC(=O)Nc3nc4ccc(-c5ccccc5OC)cc4s3)cc2)CC1,-95.5% (active)
4,Cc1cc(Cl)cc(CN(Cc2ccccc2)Cc2c(O)ccc3ccccc23)c1O,102% (inactive)
5,COC1=CC=CC2(OC)C3(O)CCCc4cccc(c43)N3C(=O)COC132 (configuration not stated),105% (inactive)
6,C=C1C(=O)O[C@H]2[C@H]1CC/C(COC(=O)N1CCC[C@H]1C(=O)Nc1ccc(OC)c(C(N)=O)c1O)=C\CC[C@@]1(C)O[C@@H]21,30.6% (inactive)
7,Cc1cc(C)nc(NS(=O)(=O)c2ccc(Nc3ccc4c5c(n(CCCN(C)C)c(=O)c4c3)-c3ccccc3C5=O)cc2)n1,89.7% (inactive)
8,COc1cc(NC(=O)c2cc(O)c(C/C=C(\C)CCC=C(C)C)c(O)c2)cc2c1O[C@]1(C)CC[C@@H](O)C(C)(C)[C@H]1C2,4.47% (active)
9,CCCCCCN1C(=O)CN=C1Nc1ccc2cc3ccc(NC4=NCC(=O)N4CCCCCC)cc3nc2c1,67.6% (inactive)
10,Nc1ccc(C2=NN(C(=O)c3cc(-c4ccc(Cl)cc4)nc4ccccc34)C(c3ccccc3)C2)cc1 (configuration not stated),51.5% (inactive)
11,CN(CCC#N)C(=O)Nc1ccccc1,110% (inactive)
12,C=C(C)[C@@H]1CC[C@]2(C(=O)OCCCC[P+](c3ccccc3)(c3ccccc3)c3ccccc3)CC[C@]3(C)[C@H](CC[C@@H]4[C@@]5(C)CC[C@H](OC(=O)C(Cl)Cl)C(C)(C)[C@@H]5CC[C@]43C)[C@@H]12,-39.6% (active)
13,CSc1cccc(NC(=O)Nc2nc3c(C)cccc3s2)c1,101% (inactive)
14,O=C(O)c1cn(C2CC2)c2cc(N3CCN(Cc4nnc(Nc5ccccc5)o4)CC3)c(F)cc2c1=O,103% (inactive)
15,O=C1CS/C(=N/c2nnc(-c3ccc(O)cc3)s2)N1,103% (inactive)
16,COc1ccc2c(c1)C1(C(=O)N2)C(C#N)=C(c2ccccc2)Nc2c1c(-c1ccccc1)nn2-c1ccccc1 (configuration not stated),88.2% (inactive)
17,CCN1CCC[C@H]1c1cc(O)c2c(c1OC)C[C@H]1C[C@H]3[C@H](N)C(=O)C(C(N)=O)=C(O)[C@@]3(O)C(=O)C1=C2O,-2.88% (active)
18,O=C(/C(=C/c1ccc([N+](=O)[O-])cc1)SCc1ccccc1)c1ccc(Cl)cc1,76.5% (inactive)
